Test results published in PubChem BioAssay (NCI).
Compounds without any hit were thinned out: in the full panel of roughly 83,000, 20% have a hit.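 Interpretation: 100, growth as untreated; towards 0, rising growth inhibition; 0, no net growth; 0 to -100, cell death. Compounds scoring below 10 were considered active.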 The source made the active and inactive calls.

Key:
Assay in all cases: NCI-60 one-dose screen, 48 h (100 = growth as untreated, 0 = no growth, -100 = all killed)
Settings in all cases: 10 µM unless noted
T-47D breast = system: T-47D breast
BT-549 breast = system: BT-549 breast
MDA-MB-435 melanoma = system: MDA-MB-435 melanoma
SW-620 colon = system: SW-620 colon
MCF7 breast = system: MCF7 breast
HCT-116 colon = system: HCT-116 colon
HCC-2998 colon = system: HCC-2998 colon
KM12 colon = system: KM12 colon

Measured: growth

S=c1[nH]nc(-c2cc3ccc2CCc2ccc(cc2)CC3)n1-c1ccccc1
inactive: T-47D breast 89.1% | BT-549 breast 108% | MDA-MB-435 melanoma 93.3% | SW-620 colon 97.5% | MCF7 breast 85.3% | HCT-116 colon 88.1% | HCC-2998 colon 113% | KM12 colon 98.2%

N=C(N)c1ccc(-c2ccc(-c3cncc4ccccc34)s2)cc1F
inactive: BT-549 breast 89.5%
active: T-47D breast -63.3% | MDA-MB-435 melanoma -90.5% | SW-620 colon -62.1% | MCF7 breast -68.6% | HCT-116 colon -87.8% | HCC-2998 colon -98.2% | KM12 colon -89.4%

Cc1cc(C(C)(C)C)ccc1S
inactive: T-47D breast 91.6% | BT-549 breast 105% | MDA-MB-435 melanoma 111% | SW-620 colon 98.4% | MCF7 breast 86.4% | HCT-116 colon 103% | HCC-2998 colon 112% | KM12 colon 112%

CCN(CC)c1ccc(C(=N)c2ccc(N(CC)CC)cc2)cc1
active: T-47D breast -27.9% | BT-549 breast 8.11% | MDA-MB-435 melanoma -35.2% | SW-620 colon -21% | MCF7 breast -18.9% | HCT-116 colon -60.1% | HCC-2998 colon -74.5% | KM12 colon -38.2%

C=C(C)[C@@H]1CC[C@]2(C(=O)O)CC[C@]3(C)[C@H](CC[C@@H]4[C@@]5(C)C[C@@H](CC#Cc6ccc(C(F)(F)F)cc6)[C@H](O)C(C)(C)[C@@H]5CC[C@]43C)[C@@H]12
active: MDA-MB-435 melanoma -31.8% | MCF7 breast 8.54%
inactive: T-47D breast 19% | BT-549 breast 36.7% | SW-620 colon 15% | HCT-116 colon 11.4% | HCC-2998 colon 18.2% | KM12 colon 15.3%

COc1ccc(Nc2nn3c(C)cc(C)nc3c2C(=O)Nc2ccc(C)cc2)c(OC)c1
inactive: T-47D breast 87.7% | BT-549 breast 96.2% | MDA-MB-435 melanoma 105% | SW-620 colon 105% | MCF7 breast 101% | HCT-116 colon 99% | HCC-2998 colon 94.2% | KM12 colon 100%

C=C(C)[C@@H]1C[C@@H]2Cc3cc(Cl)ccc3N1O2
inactive: T-47D breast 106% | BT-549 breast 99.6% | MDA-MB-435 melanoma 99.4% | SW-620 colon 96.7% | MCF7 breast 100% | HCT-116 colon 96.1% | HCC-2998 colon 99.1% | KM12 colon 105%

Cc1nn(-c2ccc([N+](=O)[O-])cc2)c2ncnc(NCCc3ccccc3)c12
inactive: T-47D breast 93% | BT-549 breast 114% | MDA-MB-435 melanoma 94.9% | SW-620 colon 99.4% | MCF7 breast 93.1% | HCT-116 colon 92.5% | HCC-2998 colon 101% | KM12 colon 96.1%

ClC(Cl)c1nc(-c2ccccc2)nc2cc(-c3ccccc3)nn12
inactive: T-47D breast 24.2% | BT-549 breast 93.3% | MDA-MB-435 melanoma 94.2% | SW-620 colon 14.8% | MCF7 breast 47.9% | HCT-116 colon 29.7% | HCC-2998 colon 88.9% | KM12 colon 37.3%

O=C(/C=C/c1cc(-c2ccc3c(c2)OCO3)n[nH]1)c1ccc2c(c1)OCO2
inactive: T-47D breast 72.7% | BT-549 breast 88% | MDA-MB-435 melanoma 99.7% | SW-620 colon 93.8% | MCF7 breast 84.8% | HCT-116 colon 92.7% | HCC-2998 colon 106% | KM12 colon 94.6%

CC(C)(C)n1cc(-c2ccnc(NCCCNS(=O)(=O)c3cccc(F)c3)c2)c(-c2cccc(O)c2)n1
inactive: T-47D breast 35.7% | BT-549 breast 67.4% | MDA-MB-435 melanoma 61.2% | SW-620 colon 24.5% | MCF7 breast 21.6% | HCT-116 colon 47.1% | HCC-2998 colon 15.7% | KM12 colon 26.5%

CC1=C(C#N)C(=O)NC(C)C1 (centres undefined)
inactive: T-47D breast 91.4% | BT-549 breast 101% | MDA-MB-435 melanoma 107% | SW-620 colon 106% | MCF7 breast 101% | HCT-116 colon 110% | HCC-2998 colon 79.8% | KM12 colon 107%

COc1ccc(-c2ccc(C)n2-c2ccc(-c3nc4cc(Cl)ccc4s3)cc2)cc1
inactive: T-47D breast 66.8% | BT-549 breast 116% | MDA-MB-435 melanoma 95.1% | SW-620 colon 103% | MCF7 breast 48.3% | HCT-116 colon 97.4% | HCC-2998 colon 92.3% | KM12 colon 89.1%

CCCCCCCCN(CCCCCCCC)CCCCCCNc1cc(OC)cc2cccnc12
inactive: T-47D breast 104% | BT-549 breast 79.7% | MDA-MB-435 melanoma 95.2% | SW-620 colon 10.8% | MCF7 breast 61.7% | HCC-2998 colon 93.4% | KM12 colon 58.9%
active: HCT-116 colon -30.1%

COc1ccc(C(=O)N2NC(=O)/C(=C/c3ccc(F)cc3)N=C2c2ccccc2)cc1
inactive: T-47D breast 95.6% | BT-549 breast 83% | MDA-MB-435 melanoma 87.6% | SW-620 colon 69.3% | MCF7 breast 96.6% | HCT-116 colon 81.2% | HCC-2998 colon 97.4% | KM12 colon 85.5%

Cn1c(=O)cc(NC(=O)CN2CCN(c3cc4c(cc3F)c(=O)c(C(=O)O)cn4C3CC3)CC2)[nH]c1=O
inactive: T-47D breast 107% | BT-549 breast 105% | MDA-MB-435 melanoma 101% | SW-620 colon 99.3% | MCF7 breast 94.2% | HCT-116 colon 103% | HCC-2998 colon 100% | KM12 colon 101%

CN(CCCCCl)P(=O)(OCc1ccc([N+](=O)[O-])o1)C(F)(F)C[C@H](NC(=O)CNC(=O)c1ccc(N=[N+]=[N-])cc1)C(=O)NCCc1ccc(O)cc1 (some centres undefined)
inactive: T-47D breast 90.5% | BT-549 breast 79% | MDA-MB-435 melanoma 41.5% | SW-620 colon 37.6% | MCF7 breast 61.6% | HCT-116 colon 78.4% | HCC-2998 colon 98.4% | KM12 colon 91.1%

COc1ccc2[nH]c(=O)c(/C=N/Nc3nc(-c4ccccc4)cs3)c(O)c2c1
inactive: T-47D breast 72.6% | BT-549 breast 60.8% | MDA-MB-435 melanoma 79.3% | SW-620 colon 67.2% | MCF7 breast 67.2% | HCT-116 colon 50.8% | HCC-2998 colon 77.6% | KM12 colon 69.3%

COc1cc(-c2nn(-c3cccc(NC(=O)Nc4cccc(C(F)(F)F)c4)c3)cc2-c2ccncc2)ccc1Cl
active: T-47D breast -4.03% | BT-549 breast -15.4% | MDA-MB-435 melanoma -50% | SW-620 colon 8.92% | MCF7 breast -6.3% | HCT-116 colon 0.0611% | HCC-2998 colon -18.4% | KM12 colon -27.8%

CC(C)(C)Nc1c(-c2cccs2)nc2ncccn12
inactive: T-47D breast 93.1% | BT-549 breast 105% | MDA-MB-435 melanoma 107% | SW-620 colon 103% | MCF7 breast 93.8% | HCT-116 colon 98.6% | HCC-2998 colon 100% | KM12 colon 97.5%

Cc1[nH]c2ccc(F)cc2c1CCNC(=O)C1CCN(C(=O)c2ccccc2)C1 (centres undefined)
inactive: T-47D breast 69.5% [25 µM] | BT-549 breast 94.7% [25 µM] | MDA-MB-435 melanoma 99.3% [25 µM] | SW-620 colon 102% [25 µM] | MCF7 breast 90.9% [25 µM] | HCT-116 colon 99.7% [25 µM] | HCC-2998 colon 106% [25 µM] | KM12 colon 102% [25 µM]

COC(=O)c1nc(-c2ccccc2)oc1S(=O)(=O)N1CCN(c2cccc(Cl)c2)CC1
inactive: T-47D breast 66.2% | BT-549 breast 71% | MDA-MB-435 melanoma 69.8% | SW-620 colon 61.7% | MCF7 breast 39.2% | HCT-116 colon 54.8% | HCC-2998 colon 98.8% | KM12 colon 95.1%

COc1ccc(OC)c(/C=C2\Oc3cc(OCCCN4CCCC4)ccc3C2=O)c1
inactive: T-47D breast 92.6% | BT-549 breast 87.9% | MDA-MB-435 melanoma 91.2% | SW-620 colon 55.9% | MCF7 breast 55.7% | HCT-116 colon 46.1% | HCC-2998 colon 87.3% | KM12 colon 73.6%

Oc1ccc(Cl)cc1-c1cc(-c2ccc(F)cc2)n[nH]1
inactive: T-47D breast 24.3% | BT-549 breast 84.7% | MDA-MB-435 melanoma 83% | SW-620 colon 75.5% | MCF7 breast 15.8% | HCT-116 colon 51.5% | HCC-2998 colon 37.8% | KM12 colon 37%

COc1ccc(Nc2[nH]n3c(=O)cc(-c4ccccc4)nc3c2C(=O)Nc2ccc(C)cc2)c(OC)c1
inactive: T-47D breast 83.8% | BT-549 breast 92.9% | MDA-MB-435 melanoma 96.8% | SW-620 colon 99.5% | MCF7 breast 99.6% | HCT-116 colon 84.2% | HCC-2998 colon 111% | KM12 colon 106%

Cc1ccc(CSC(=N)N)cc1C
inactive: T-47D breast 108% | BT-549 breast 98.1% | MDA-MB-435 melanoma 112% | SW-620 colon 102% | MCF7 breast 101% | HCT-116 colon 105% | HCC-2998 colon 100% | KM12 colon 107%

O=C(Nc1ccncc1)C(=O)c1cn(S(=O)(=O)c2ccc(Br)cc2)c2ccccc12
active: MDA-MB-435 melanoma -3.46%
inactive: T-47D breast 41% | BT-549 breast 41.1% | SW-620 colon 18.2% | MCF7 breast 19.7% | HCT-116 colon 14.3% | HCC-2998 colon 72% | KM12 colon 26.2%

O=C1C2(c3ccccc3)C(c3ccccc3)=C(c3ccccc3)C1(c1ccccc1)C1CC=CC12 (centres undefined)
inactive: T-47D breast 68.3% | BT-549 breast 99.4% | MDA-MB-435 melanoma 92.9% | SW-620 colon 93.8% | MCF7 breast 82.8% | HCT-116 colon 76% | HCC-2998 colon 87.7% | KM12 colon 80%
